An excerpt weighted towards active compounds, which were near 3% of everything screened.
SENP8 block-1: SENP8 protease inhibition | Q96LD8 | purified SENP8, Z-RLRGG-aminoluciferin cleavage, luminescence | inhibition, % at 10 µM | 1.2% of 330,000 active | AID 2540; in the data active = inhibition above about 50%
Target sequence (Q96LD8 whole entry, looked up): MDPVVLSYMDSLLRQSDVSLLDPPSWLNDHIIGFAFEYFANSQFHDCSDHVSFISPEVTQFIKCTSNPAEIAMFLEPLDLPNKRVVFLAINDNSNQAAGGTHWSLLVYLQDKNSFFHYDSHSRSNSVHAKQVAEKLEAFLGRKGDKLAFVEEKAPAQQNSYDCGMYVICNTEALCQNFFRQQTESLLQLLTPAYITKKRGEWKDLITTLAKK
TRAIL sens C8: caspase-8 TRAIL sensitization. inhibition (viability loss, TRAIL sensitization), % at 10 µM. 1% of 360,000 active. NB7+C8 cells + TRAIL, ATPlite viability luminescence;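 active = compounds causing at least 50% loss of cell viability in the single-dose screen, relative to plate controls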
SENP6 inh: inhibitors of human SENP6 protease; Recombinant SENP6 catalytic domain, aminoluciferin luminescence; Q9GZR1; 1.8% of 330,000 active; inhibition, % at 10 µM;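 active = inhibition above about 50% at the single tested dose, limit read from the data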
SENP8 block-2: SENP8 (human) protease inhibition; 0.64% of 360,000 active; recombinant SENP8, Nedd8 substrate fluorescence; inhibition, % at 20 µM; Q96LD8; in the data active = inhibition mostly above about 40%, no sharp cut-off; inactive = mostly below about 27%
PPC-1+TRAIL kill: compounds killing PPC-1 cancer cells with TRAIL present (potentiator screen, no TRAIL-free arm). PPC-1 cells + TRAIL, ATPLite viability luminescence. AID 1443. 0.41% of 220,000 active. cell killing (% activity), % at 4 µM or 5 µM;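 active = cell killing above 50% in the first pass at 4 µM, then a duplicate retest at 5 µM averaging 50% or more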
SENP7 block: inhibitors of human SENP7 protease. recombinant SENP7, Z-RLRGG-aminoluciferin luminescence, 40 min. inhibition, % at 5 µM. 1.5% of 330,000 active;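 active = inhibition above about 50% at the single test dose, limit read from the data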
PPC-1 tox: PPC-1 cell cytotoxicity; shares compounds with PPC-1+TRAIL kill; PPC-1 viability, ATPlite luminescence, overnight; cytotoxicity, % at 5 µM; 50% of 1,200 active; AID 1447;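 active = reconfirmed compounds whose average cytotoxicity reaches 50% or more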
SENP8 confirm: confirmation of human SENP8 protease inhibitors. shares compounds with SENP7 block. Recombinant SENP8, Z-RLRGG-aminoluciferin luminescence, 60 min. inhibition, % at 12.5 µM. 40% of 6,200 active. AID 488912;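 active = mean inhibition across replicates above about 50%, limit read from the data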
SENP6 confirm: confirmation of human SENP6 protease inhibitors; AID 488915; inhibition, % at 12.5 µM; shares compounds with SENP7 block; recombinant SENP6, Z-RLRGG-aminoluciferin luminescence; 58% of 6,200 active
SENP7 confirm: human SENP7 inhibition, confirmed | shares compounds with SENP7 block | recombinant SENP7, Z-RLRGG-aminoluciferin luminescence, 40 min | inhibition, % at 12.5 µM | 69% of 6,200 active | AID 488917
Casp3 SENP sel: caspase-3 inhibition (SENP selectivity assay) | inhibition, % at 12.5 µM | shares compounds with SENP7 block | 60% of 6,200 active | purified caspase-3, Z-DEVD-aminoluciferin luminescence, 60 min;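 active = mean inhibition above about 50%, limit read from the data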
Target sequence (P42574 28-227 limits assumed): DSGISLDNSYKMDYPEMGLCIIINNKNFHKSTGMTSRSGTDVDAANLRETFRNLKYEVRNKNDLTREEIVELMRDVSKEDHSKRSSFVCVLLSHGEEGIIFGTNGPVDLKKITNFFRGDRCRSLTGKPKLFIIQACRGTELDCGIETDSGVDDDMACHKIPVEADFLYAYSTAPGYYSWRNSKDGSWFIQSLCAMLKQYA
Luc interf: interferes with luciferase luminescence in SENP counter-screen; shares compounds with SENP7 block; Pre-incubated SENP8/Z-RLRGG-aminoluciferin, luciferase luminescence interference; inhibition, % at 12.5 µM; 39% of 6,200 active; AID 488919;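 active = mean inhibition above about 50% when retested at one dose, limit read from the data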
Of the large screens only hits and unclear results are named; the others gave an inactive call (follow-up assays come after a bar, where shown).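 Rule for the calls, unless noted: active = mean inhibition above about 50% in the one-dose retest (limit read from the data); inactive = the rest.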

O=C(Nc1nc2ccccc2[nH]1)c1ccc(Br)o1	none | PPC-1 tox inactive
CCCCN(C)C(=O)c1cc2cc3ccc(OC)cc3nc2s1	SENP8 block-1 91.3, TRAIL sens C8 68.1, SENP6 inh 91.4, SENP7 block 95.5 | PPC-1 tox inactive | SENP8 confirm 90.6 | SENP6 confirm 96.7 | SENP7 confirm 101.4 | Casp3 SENP sel 96.3 | Luc interf 54.2
Clc1ccc(-n2ncc3c(N4CCCCCC4)ncnc32)cc1	SENP8 block-1 86, TRAIL sens C8 84, SENP6 inh 94, PPC-1+TRAIL kill 63, SENP7 block 91 | PPC-1 tox 68 | SENP8 confirm inactive | SENP6 confirm 53 | SENP7 confirm 72 | Casp3 SENP sel 57 | Luc interf inactive
N/C(=N\OC(=O)c1ccc(Cl)c(Cl)c1)c1ccccn1	SENP8 block-1 68, TRAIL sens C8 66, SENP6 inh 85, SENP7 block 95 | PPC-1 tox inactive | SENP8 confirm inactive | SENP6 confirm inactive | SENP7 confirm 65 | Casp3 SENP sel 82 | Luc interf 59
O=c1c(Cl)c(N2CCCCC2)cnn1-c1nc2ccccc2[nH]1	SENP8 block-1 89, TRAIL sens C8 87, SENP6 inh 97, PPC-1+TRAIL kill 92, SENP7 block 97 | PPC-1 tox 92 | SENP8 confirm 96 | SENP6 confirm 96 | SENP7 confirm 102 | Casp3 SENP sel 98 | Luc interf inactive
Cc1ccc(C(=O)c2nccn2C)cc1C	none (no result: PPC-1+TRAIL kill)
Cc1cccc(-c2cc3nc(C)cc(N4CC(C)CC(C)C4)n3n2)c1 (stereo unspecified)	none
Cc1cc(NC(c2ccc(Cl)cc2)c2ccc3cccnc3c2O)no1 (stereo unspecified)	none | PPC-1 tox inactive
CCc1sc(C(=O)N2CCN(C(=O)c3ccccc3)CC2)cc1C	none (no result: PPC-1+TRAIL kill)
Cc1cccc(-n2ncc3c(N4CCOCC4)ncnc32)c1	SENP8 block-1 70, TRAIL sens C8 84, SENP6 inh 71, PPC-1+TRAIL kill 79, SENP7 block 79 | PPC-1 tox 78 | SENP8 confirm 78 | SENP6 confirm 76 | SENP7 confirm 91 | Casp3 SENP sel 86 | Luc interf 61
O=C(NC1CC1)c1ccc(-c2nc3ccccc3s2)s1	SENP8 block-1 88.4, TRAIL sens C8 91.2, SENP6 inh 90.9, PPC-1+TRAIL kill 92.9, SENP7 block 97.9 | PPC-1 tox 92.8 | SENP8 confirm 81.2 | SENP6 confirm 94.9 | SENP7 confirm 101.6 | Casp3 SENP sel 96.0 | Luc interf inactive
N/C(=N\OC(=O)c1ccc(Cl)cc1)c1ccccn1	SENP8 block-1 97, TRAIL sens C8 69, SENP6 inh 94, SENP7 block 99 | PPC-1 tox inactive | SENP8 confirm 88 | SENP6 confirm 99 | SENP7 confirm 103 | Casp3 SENP sel 98 | Luc interf 79
CCN(CC)c1ccc(NC(=S)Nc2ccc(F)cc2)cc1	none | PPC-1 tox inactive
O=C(N/N=C/c1ccccc1[N+](=O)[O-])c1ccc2c(c1)OCCO2	TRAIL sens C8 92.6, SENP6 inh 71.5, PPC-1+TRAIL kill 93.2 | PPC-1 tox 93.0
COc1ccc(N2CCN(c3ccc(NC(=O)C4CCCCC4)cc3C#N)CC2)cc1	none | PPC-1 tox inactive

Bioassay records as filed in PubChem BioAssay.
